Screening results: PubChem BioAssay, ICCB-Longwood Screening Facility, Harvard Medical School
CapD inh: inhibitors of Bacillus anthracis CapD enzyme. z-score (no concentration beside the values). purified CapD enzyme, fluorescence intensity read-out; hits give low values. 140,000 compounds, 0.23% hits; in the data active = z-score mostly below about -2.9, no sharp cut-off; inactive = mostly above about -1.9
AID504770: growth inhibitors of E. coli YBA685 in a screen for V. cholerae RctB (chromosome II replication) inhibitors | E. coli YBA685 rctB-dependent plasmid, OD600 growth, 3 h; hits give low values | z-score (test concentration not listed) | 130,000 compounds, 0.27% hits; in the data active = z-score below about -2, passing the limit was not always enough
The depositor's hits bear a star; . = no result given. Shown are actives, neighbours in structure and some others; about 0.4% of the full set was active somewhere.

SMILES	CapD inh	AID504770
O=C(c1sc(=S)n2c1[nH]c(=O)c1ccccc12)N1CCc2ccccc2C1	-0.6	0.65
CC(=O)O/N=C(\C(=N/OC(C)=O)c1ccccc1)c1ccccc1	-1.25	.
CCOc1ccc(CCNS(=O)(=O)c2ccc(NC(C)=O)cc2)cc1	-0.685	.
C=CCN1C(=O)/C(=C/c2ccco2)C(=O)NC1=S	-4.65*	-0.4
Cc1ccc(CNC(=O)COC(=O)c2ccccc2NCCO)cc1	.	0.4
CCOC(=O)CN1C(=O)S/C(=C/c2ccc(OCC(N)=O)c(OCC)c2)C1=O	0.135	0
O=C(Oc1ccc(N(C(=O)c2ccccc2)S(=O)(=O)c2cccs2)cc1)c1ccccc1	0.34	0.25
Cn1c(=O)c2c(ncn2CCC(=O)NCCc2ccc(F)cc2)n(C)c1=O	.	0.05
C=CCN1C(=O)NC(=O)/C(=C/c2ccco2)C1=O	-0.03	-0.75
O=C1CS/C(=N\c2nccs2)N1	-1.53	-2.85*
Cc1ccc(-c2nn(C)c(=O)c3ccccc23)cc1CNC(=O)Nc1ccccc1	1.5	2.7
CCn1cc(C(=O)O)c(=O)c2cc(F)c(N3CCNCC3)cc21	0.24	-4.65*
Cc1ccc(C(=O)Nc2cccc(O)c2)cc1	-0.14	-2.35*
COc1cccc(N2C(=O)/C(=C/C=C/c3ccco3)C(=O)NC2=S)c1	-7.42*	-0.8
N#Cc1c(COc2ccc(Cl)cc2Cl)nc(=O)n(-c2ccccc2)c1N	0.66	.
Cc1cc(C(=O)O)ccc1-c1ccc(/C=N/n2cnnc2)o1	3.04	-1.35
CC(C)c1ccccc1NC(=O)C1CCCCC1	0.275	-0.9
CCC(C)N1Cc2ccccc2N(CC)C1c1ccccc1F (centres undefined)	-4.35*	2.35
COCCN1C(=O)c2ccccc2C1=O	-0.8	1.6
CC(=O)OCCNc1nc(-c2ccccc2)nc2ccccc12	1.35	-0.65
CC(Oc1cccc(Cl)c1)C(=O)O/N=C(\N)c1cccnc1 (centres undefined)	-6.04*	-0.6
CCN1CCN(Cc2cccc3cccnc23)CC1	0.6	-0.35
CCNC(=O)CSc1nnc(-c2cc(OC)c(OC)c(OC)c2)o1	.	-6.1*
N#CSC(C#N)Cc1ccccc1 (centres undefined)	-0.295	-6.45*
Cc1cc(NC(=O)COCc2cc(-c3ccc4c(c3)OCO4)on2)nn1Cc1ccc(Cl)cc1	0.685	-0.8
SMILES	CapD inh	AID504770
CCn1cc(C(=O)O)c(=O)c2cc(F)c(N3CCN(C(=S)Nc4ccc5c(c4)OCO5)CC3)cc21	1.41	-3.05*
CCCCN(CC)Cc1ccc(CNC(=S)Nc2cccc(F)c2)o1	0.485	-0.5
Cc1cccc(NC(=O)C2CCCCC2)c1C(=O)O	-2.02*	0
CCCn1cc(S(=O)(=O)c2ccc(C)cc2)c(=O)c2cc(F)c(N3CCN(CC)CC3)cc21	110	-0.4
O=C(Nc1cccc(C(F)(F)F)c1)c1ccc(N2CC3CC(C2)c2cccc(=O)n2C3)c(NC(=O)c2ccccc2)c1 (centres undefined)	-1.4	.
Cc1cc(/C=C2\C(=O)NC(=S)N(c3ccccc3F)C2=O)c(C)n1-c1cc(C(=O)O)cc(C(=O)O)c1	-9.12*	.
Cc1ccc2c(c1)-c1c(ssc1=S)C(C)(C)N2C(=O)C1CC1	0.25	.
CCOc1ccc2nc(NC(=O)c3ccc(C#N)cc3)sc2c1	-0.115	-0.6
N#Cc1ccccc1C[N+]1=C(N)c2ccccc2C1	-0.535	-0.9
CN(C)/C=C/C(=O)c1ccc(S(=O)(=O)c2ccccc2)cc1	-1.3	-0.1
COc1ccc(N2CCN(Cc3cc(=O)c(OCc4ccccc4)co3)CC2)cc1	.	-0.7
CC(=O)c1ccc(N2CCN(c3ncnc4c3cnn4-c3ccccc3)CC2)cc1	1.28	.
CO/N=C(/C(=O)N[C@@H]1C(=O)N2C(C(=O)O)=C(COC(C)=O)CS[C@H]12)c1csc(N)n1	0.24	-3.15*
Cc1ccc(/C=C2/SC(=S)N(CCC(=O)N3CCOCC3)C2=O)cc1	-2.58*	2.65
Cn1c(N)c(C#N)c2c(c1=S)CCCC2	.	-2.85*
COc1cccc(C(=O)c2sc(NC(C)C)nc2N)c1	-4.25*	-0.5
CC(C)(C)OC(=O)Nc1cccc(C(=O)OCCCn2c(=O)[nH]c3ccccc32)c1	.	1.8
O=C(N/N=C\c1ccccc1C(F)(F)F)c1ccccn1	-0.05	-0.65
O=C(O)Cn1c(SC(F)F)nc2ccccc21	.	-0.75
CCCCCC1CCC(c2ccc(N=Cc3ccc4c(c3)OCO4)cc2)CC1 (centres undefined)	-0.585	.
Cn1cccc1CC(=O)N/N=C1/CCCc2ccccc21	.	-0.05
Cc1ccc(CN(C)C(=O)COc2ccccc2C#N)o1	.	-0.15
CCn1cc(C(=O)O)c(=O)c2cc(F)c(N3CCN(C(=O)c4ccccc4F)CC3)cc21	.	-3.75*
NC(=O)CC1C=CS(=O)(=O)C1 (centres undefined)	0.17	-0.3
O=C(CN1C(=O)C(=O)N(Cc2ccccc2)C1=O)c1ccc(-c2ccccc2)cc1	-0.61	.
SMILES	CapD inh	AID504770
CCOC(=O)C1=C(NC(=O)c2ccccc2)c2ccccc2CC12CCCC2	0.43	0.4
CC(=O)Nc1ccc(-n2c(C)ccc2C)c(C(=O)O)c1	-4.82*	0.6
N/C(=N\OC(=O)N1CCOCC1)c1ccccc1	0.385	-2.7*
Cc1ccc(S(=O)(=O)NC(C)C(=O)N2CCN(c3cccc(Cl)c3)CC2)cc1 (centres undefined)	0.095	-0.55
CCOC(=O)c1c[nH]c(=S)[nH]c1=O	-7.04*	0.55
O=C(O)c1c(F)cccc1I	-2.93*	-0.8
CCN(CC)C(=O)c1noc2c1CCCCC2	-0.195	1.25
O=c1c(Br)cccc(Br)c1O	-2.26	-3.55*
CC(C)(O/N=C(/C(=O)N[C@@H]1C(=O)N2C(C(=O)[O-])=C(C[n+]3ccccc3)CS[C@H]12)c1csc(N)n1)C(=O)O	1.52	.
CC(=O)Nc1cccc(F)c1C(=O)O	-0.13	.
c1ccc(C2=NNC(c3nc4ccccc4[nH]3)C2)cc1 (centres undefined)	.	-0.7
CCc1ccnc(NS(=O)(=O)c2ccccc2)c1	3.21	1.85
O=C1CSC(=Nc2cccc3ccccc23)N1	2.71	-0.9
O=C(c1ccccc1)N1CCOCC1	-0.775	.
CN(C)c1ccc(/C=C/C=N/N=c2/sc3ccccc3n2C)cc1	-0.035	0.9
O=C(COC(=O)c1n[nH]c2ccccc12)Nc1ccccc1	2.88	0.05
O=C(Nc1nccs1)C1CCN(S(=O)(=O)c2ccccc2)CC1	.	-2.3*
O=C(/C=C/C(=O)c1ccccc1)c1ccccc1	.	-1.55
CC12CCC(C1)C(C)(C)C2OCC(O)CN1CCN(c2cccc(C(F)(F)F)c2)CC1 (centres undefined)	-0.27	-0.2
Cc1nnc(SCC#N)n1C	.	-0.05
CCn1cc(C(=O)O)c(=O)c2cnc(N3CCNCC3)nc21	12.9	-3.15*
Nc1cccc(CCC(=O)O)c1	0.18	-0.05
CCCOc1ccc(C2NC(=O)NC(C)=C2C(=O)OC2CCCCCCC2)cc1OC (centres undefined)	-0.355	.
Cc1ccc(N=Cc2c(O)[nH]c(=S)[nH]c2=O)cc1	0.925	-0.35
O=C(NC1CCCCC1)c1ccc2c(c1)NC(=O)C(CS(=O)(=O)Cc1ccc(F)cc1)N2 (centres undefined)	8.32	-0.15
N#Cc1ccc(SCCO)c([N+](=O)[O-])c1	0	.
